# Shown are actives, neighbours in structure and some others; about 1.2% of the full set was active somewhere.
# RGS4-Gao reg – modulators of RGS4 binding to Galphao, primary screen, biochemical, multiplexed bead flow cytometry | actives lie on both sides | hit rate 0.33% among 220,000 | AID 1415, 2008 | binding response (% of control), % at 10 µM | Guanine nucleotide-binding protein G(o) subunit alpha (Homo sapiens), P09471; in the data active means binding response below about 49% or above about 150%; inactive means in between;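 further: fluorescent Galphao activated with aluminum fluoride binding bead-coupled RGS4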
# Target sequence (P09471 whole entry, looked up): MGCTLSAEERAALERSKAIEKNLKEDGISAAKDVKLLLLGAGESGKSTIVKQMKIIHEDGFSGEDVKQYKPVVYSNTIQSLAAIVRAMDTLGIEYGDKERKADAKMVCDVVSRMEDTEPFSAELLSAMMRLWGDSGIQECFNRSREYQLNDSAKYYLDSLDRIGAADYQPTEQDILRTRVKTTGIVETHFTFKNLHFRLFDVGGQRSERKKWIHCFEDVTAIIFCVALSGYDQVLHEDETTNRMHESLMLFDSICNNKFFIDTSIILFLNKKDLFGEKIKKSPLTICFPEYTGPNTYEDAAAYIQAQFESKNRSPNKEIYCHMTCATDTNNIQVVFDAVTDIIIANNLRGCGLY
# GSH fluor – compound fluorescence on glutathione beads, profiling panel, artefact control, biophysical, 488/530 nm, flow cytometry; hit rate 0.25% among 190,000; fluorescence (KMESF) at 10 µM; GSH beads flow cytometry, compound fluorescence 488/530 nm; hits give high values; in the data active means fluorescence above about 89;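 further: glutathione beads carrying GST-tagged Bcl family fusion proteins plus one bare bead set; values are compound well signal with DMSO vehicle wells as background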
# RGS16-Gao – modulators of RGS16 binding to Galphao, primary screen, biochemical, human proteins, multiplexed bead flow cytometry | bead-based flow cytometry RGS16-Galphao binding, fluorescence; actives lie on both sides | hit rate 0.38% among 220,000 | binding response (% of control), % at 10 µM | AID 1441, 2008;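 further: Galphao activated by GDP with aluminum fluoride before binding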
# Target sequence (O15492 whole entry, looked up): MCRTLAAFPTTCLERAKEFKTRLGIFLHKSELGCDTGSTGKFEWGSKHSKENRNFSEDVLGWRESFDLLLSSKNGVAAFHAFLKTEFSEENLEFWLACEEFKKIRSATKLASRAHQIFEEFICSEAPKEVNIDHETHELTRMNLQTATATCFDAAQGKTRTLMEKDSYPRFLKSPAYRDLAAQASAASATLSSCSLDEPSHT
# Target sequence (P09471 whole entry, looked up): as the sequence (P09471 whole entry, looked up) above
# RGS8-Gao – RGS8-Galphao binding modulators, primary screen, biochemical, multiplexed bead flow cytometry; actives lie on both sides; response (percent of control binding), % at 10 µM; hit rate 0.34% among 220,000; in the data active means response below about 60% or above about 140%; inactive means in between;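 further: Galphao activated as the GDP aluminium fluoride complex binding bead-coupled RGS8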
# RGS7-Gao reg – RGS7-Galphao binding modulators, primary screen, biochemical, multiplexed bead flow cytometry | AID 1439, 2008 | Guanine nucleotide-binding protein G(o) subunit alpha (Homo sapiens), P09471 | hit rate 0.35% among 220,000 | actives lie on both sides | binding response (% of control), % at 10 µM; in the data active means binding response below about 49% or above about 150%; inconclusive means no clear call, values can overlap the other calls; inactive means in between;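 further: fluorescent Galphao held in activated GDP-AlF4 state binding bead-coupled RGS7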
# Avidin fluor – green autofluorescence of compounds with avidin beads – biophysical, 488/530 nm, flow cytometry, artefact control, profiling panel; compound fluorescence 488/530 nm; hits give high values; fluorescence (KMESF) at 10 µM; hit rate 0.38% among 220,000; in the data active means fluorescence above about 47
# RGS-Gao – modulators of RGS–Galpha-o binding, primary screen, biochemical, multiplexed beads, flow cytometry, RGS4/7/8/16/19 | shares compounds with RGS16-Gao | multiplexed bead flow cytometry | RGS4–Galpha-o binding response, % at 10 µM | hit rate 99% among 1,600 | AID 1504, 2009;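 further: fluorescently labeled Galpha-o bound to GDP with aluminium fluoride binding biotinylated RGS beads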
# Biotin-avidin – disruption of biotin probe capture by avidin, counter-screen for RGS protein interaction modulators, biochemical, flow cytometry, bead-based; shares compounds with RGS16-Gao; 1,700 tested, under 10 active; AID 1783, 2009; streptavidin beads, fluorescein-biotin binding; inhibition, % at 10 µM;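 active means inhibition above 50%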;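 further: median green fluorescence of gated singlet beads compared with DMSO control wells; 0% = DMSO wells and 100% = complete loss of bead fluorescence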
# RGS8-Gao single – RGS8-Galphao binding modulators, confirmation, biochemical, multiplexed bead flow cytometry, single concentration | AID 1836, 2009 | hit rate 3% among 1,700 | bead-based flow cytometry RGS8-Galphao binding, fluorescence; actives lie on both sides | binding response (% of control), % at 10 µM | shares compounds with RGS16-Gao; in the data active means binding response below about 72% or above about 130%; inactive means in between;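 further: Galphao activated as GDP AlF4 complex before binding bead RGS8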
# RGS7-Gao single – RGS7-Galphao binding modulators, confirmation, biochemical, multiplexed bead flow cytometry, single concentration; shares compounds with RGS16-Gao; bead-based flow cytometry RGS7-Galphao binding; actives lie on both sides; response (percent of control binding), % at 10 µM; hit rate 7.8% among 1,700; AID 1837, 2009; in the data active means response below about 75% or above about 130%; inactive means in between;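 further: fluorescent Galphao activated with GDP and aluminum fluoride binding bead-coupled RGS7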
# RGS16-Gao conf – modulators of RGS16-Galphao protein binding, confirmation, biochemical, single concentration, multiplexed bead flow cytometry; shares compounds with RGS16-Gao; bead-based flow cytometry; actives lie on both sides; response (% of control binding), % at 10 µM; hit rate 4% among 1,700; AID 1838, 2009; in the data active means response below about 74% or above about 130%; inactive means in between;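 further: Galphao activated as the GDP aluminium fluoride complex binding bead-coupled RGS16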
# RGS4-Gao confirm – modulators of RGS4-Galphao protein binding, confirmation, biochemical, single concentration, multiplexed bead flow cytometry; shares compounds with RGS16-Gao; actives lie on both sides; binding response (% of control), % at 10 µM; hit rate 4% among 1,700; AID 1840, 2009; in the data active means binding response below about 74% or above about 130%; inactive means in between
# RGS19-Gao conf – regulators of RGS19-Galphao binding, confirmation, biochemical, single point, multiplexed bead flow cytometry; shares compounds with RGS16-Gao; bead-based flow cytometry RGS19-Galphao binding; actives lie on both sides; response (percent of control binding), % at 10 µM; hit rate 5% among 1,700; AID 1841, 2009; in the data active means response below about 50% or above about 160%; inactive means in between;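 further: 100% = no compound control and 0% = blank background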
# Numbers without * were called inactive; ? = inconclusive; nt = no result shown; [ ] = remark or other dose. Unless noted, how the calls were made is not given here.
SMILES,RGS4-Gao reg,GSH fluor,RGS16-Gao,RGS8-Gao,RGS7-Gao reg,Avidin fluor,Biotin-avidin,RGS8-Gao single,RGS7-Gao single,RGS16-Gao conf,RGS4-Gao confirm,RGS19-Gao conf,others
CC(=O)c1ccc(NC(=O)c2ccc(C)c(Br)c2)cc1,98.4,18,59.6,92.9,92.4,7,nt,nt,nt,nt,nt,nt,
CC(=O)N/C(N)=N/c1nc2cc([N+](=O)[O-])ccc2o1,97.4,nt,97.7,75.8,?,5,-1.2,93.2,88.5,93.2,94.9,100.0,
COc1ccc(S(=O)(=O)Nc2ccc(-n3cccc3)cc2)cc1,22.1*,14,12.7*,14.2*,?,0,-0.9,97.6,94.2,96.4,98.1,76.6,
COc1cccc(Nc2nnc(SCN3C(=O)c4ccccc4C3=O)s2)c1,122.2,13,550.8,153.4*[activator],129.8,12,1.0,102.8,100.7,100.3,101.9,106.1,RGS-Gao=122.2*
CN1CCN(CCP(=O)(c2ccccc2)c2ccccc2)CC1,nt,16,nt,nt,nt,nt,0.2,98.7,96.9,97.8,98.6,96.9,
COC(=O)CNC(c1ccccc1)c1cc(Cl)ccc1NC(=O)c1cccc(Cl)c1 (centres undefined),102.4,19,108.1,102.2,105.0,3,nt,nt,nt,nt,nt,nt,
Nc1nc(N2CCN(C(c3ccccc3)c3ccccc3)CC2)n[nH]1,82.0,11,91.2,57.0*,39.1*,2,2.7,100.0,88.3,95.0,94.0,86.2,RGS-Gao=82.0*
O=C(NCc1ccccn1)c1nc(-c2ccc(C(F)(F)F)cc2)no1,99.0,21,104.1,100.6,97.0,9,nt,nt,nt,nt,nt,nt,
CCCCCC(=O)NC(=S)Nc1ccc(NC(=O)c2ccco2)cc1,110.5,8,178.9*[activator],123.1,115.7,21,-1.1,105.0,97.2,108.2,101.8,111.5,RGS-Gao=110.5*
CC(C)CC(NC(=O)C(CC(C)C)NC(=O)OC(C)(C)C)C(=O)O (centres undefined),nt,17,nt,nt,nt,nt,-0.4,98.1,100.3,95.3,98.1,87.4,
NCCSc1c(-c2ccc(Cl)cc2)[nH]c2ccccc12,103.9,nt,105.7,102.1,?,6,nt,nt,nt,nt,nt,nt,
COCCCNC(=O)CSC1=Nc2ccccc2C2=NC(Cc3c[nH]c4ccccc34)C(=O)N12 (centres undefined),101.8,24,108.2,102.4,104.0,7,nt,nt,nt,nt,nt,nt,
Cc1nn(CCC(=O)O)c(C)c1C,102.9,16,107.1,92.9,165.3*[activator],79*,0.4,100.3,95.0,104.5,100.4,104.7,RGS-Gao=102.9*
Cc1ccc(N(CC(O)Cn2nc(C)cc2C)S(=O)(=O)c2ccc3ccccc3c2)cc1 (centres undefined),97.3,17,95.4,98.0,95.6,14,nt,nt,nt,nt,nt,nt,
COc1ccc(OCC(=O)N2CCN(S(=O)(=O)c3ccc(Cl)cc3)CC2)cc1,116.3,3,387.9,151.8*[activator],110.6,6,-2.1,102.4,100.1,100.0,100.1,102.8,RGS-Gao=116.3*
CC(=O)Nc1cccc(OCC(=O)Nc2ccccc2)c1,105.6,37,101.5,103.7,104.0,20,nt,nt,nt,nt,nt,nt,
Cc1cc(C)cc(OCC(=O)OCC(=O)Nc2c(C)n(C)n(-c3ccccc3)c2=O)c1,145.1,14,145.3,138.8,152.9*[activator],11,1.0,102.9,100.3,100.8,101.8,98.2,RGS-Gao=145.1*
COc1ccc(N2CCN(C(c3cc4cc(C)ccc4[nH]c3=O)c3nnnn3Cc3ccccc3)CC2)cc1 (centres undefined),nt,40,nt,nt,nt,nt,1.9,98.5,99.7,98.2,100.0,98.3,
Cc1ccc(OC(=O)C2c3ccccc3Oc3ccccc32)cc1C,101.2,9,101.1,100.6,98.4,15,nt,nt,nt,nt,nt,nt,
CN1CCN(Cc2oc(CO)cc(=O)c2O)CC1,99.0,15,97.5,98.9,98.5,4,nt,nt,nt,nt,nt,nt,
COc1cc(NC(=O)c2ccc([N+](=O)[O-])cc2)c(OC)cc1NC(=O)CC(C)C,101.7,20,100.5,99.4,97.7,9,nt,nt,nt,nt,nt,nt,
COC(=O)[C@H](Cc1ccccc1)NC(=O)N1CCN(c2ccccc2)CC1,87.9,nt,93.2,96.8,?,3,nt,nt,nt,nt,nt,nt,
O=C(CNC(=O)c1cccs1)N/N=C/c1c[nH]c2ccccc12,2.8*,8,-4.2*,6.0*,2.4*,-1,0.4,105.4,100.0,108.6,102.6,94.4,
O=C(NC(=O)N1CCN(c2ccc([N+](=O)[O-])cn2)CC1)c1ccccc1F,98.5,nt,95.4,97.7,?,7,nt,nt,nt,nt,nt,nt,
CCc1nccn1S(=O)(=O)c1cc(OC)c(Cl)cc1OC,-221.8*,12,77.4,12.5*,-75.7*,-4,-0.7,101.3,74.8*,88.7,83.9,57.5,
CCc1cc2c(=O)[nH]c(COC)nc2s1,101.5,10,100.5,99.0,98.4,4,nt,nt,nt,nt,nt,nt,
C=Cn1nc(C)c2ccccc2c1=O,24.6*,31,17.5*,15.6*,14.0*,0,1.2,99.1,100.2,98.8,99.0,103.9,
COc1ccc(NC2CC(=O)N(c3cc([N+](=O)[O-])ccc3C)C2=O)cc1 (centres undefined),98.8,19,106.3,99.7,99.3,12,nt,nt,nt,nt,nt,nt,
